This is a sample that favours compounds with a hit; in the whole collection about 4.1% have one here.
DAX1 inh-1: inhibits human nuclear receptor DAX1 | P51843 | HEK293 Gal4-DAX1 luciferase reporter, luminescence | inhibition, % at 6.75 µM | 0.99% of 340,000 active | AID 504766;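 active = inhibition above the mean over all tested compounds plus 3 SD, cut at about 4.2% in these data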;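 also: 0% = DAX1-transfected cells with DMSO and 100% = empty-vector control cells with DMSO; inhibition shows as a rise in luminescence from relieved DAX1 repression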
ssDAF-12 act: activators of S. stercoralis DAF-12 nuclear receptor; HEK293 ssDAF-12/GRIP1 lit1-tk-luc reporter, luminescence; % of 3 µM dafachronic acid response; activation, % at 6.8 µM; 1% of 370,000 active; AID 652126;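 active = activation above the mean over all tested compounds plus 3 SD, cut at about 0.9% in these data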;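 also: 0% = DMSO-only wells and 100% = 3 µM delta7-dafachronic acid wells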
hgDAF-12 ag: activates the H. glycines DAF-12 receptor ligand-binding domain. HEK293 GAL4-hgDAF12 UAS-luciferase reporter, agonist luminescence; normalized to butyrate control. activation, % at 6.8 µM. 1.8% of 370,000 active. AID 687014;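 active = activation above a cutoff set at the mean of all screened compounds plus 3 SD, cut at about 10% in these data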;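 also: 0% = DMSO wells and 100% = sodium butyrate wells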
hcDAF-12 act: H. contortus DAF-12 activation, primary screen | HEK293 hcDAF-12 lit1-tk-luc reporter, luminescence; 0% DMSO, 100% Δ7-dafachronic acid | activation, % at 6.8 µM | 1.4% of 370,000 active | AID 652067;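 active = activation above the mean of all tested compounds plus 3 SD, cut at about 5.5% in these data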;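 also: 100% = response to 3 µM Δ7-dafachronic acid high control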
DAX1 inh-2: blocks DAX1 repression of SF-1 activated StAR promoter. HEK293T StAR-luciferase reporter, SF-1/DAX-1 repression relief. inhibition, % at 6.8 µM. 1.1% of 370,000 active. AID 652010;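 active = inhibition above the mean over all tested compounds plus 3 SD, cut at about 3.6% in these data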;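 also: 0% = DAX-1 cells with DMSO and 100% = cells lacking DAX-1 with DMSO; higher inhibition means more luminescence from relief of DAX-1 repression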
hgDAF12 conf: hgDAF-12 agonism, confirmation assay; shares compounds with hgDAF-12 ag; AID 743050; HEK293 GAL4-hgDAF12 luciferase reporter, agonist mode; percent of butyrate response; activation, % at 6.8 µM; 80% of 3,300 active;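 active = mean activation over triplicate wells above the hit cutoff derived from the earlier primary screen, cut at about 11% in these data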;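 also: 0% = DMSO low control and 100% = 2 mM sodium butyrate high control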
LXRb DAF12 ctr: counter-screen for DAF-12 agonists: agonists of human LXR-beta; shares compounds with hgDAF-12 ag; activation, % at 6.8 µM; 3,300 tested, under 10 active; HEK293 Gal4-LXR luciferase reporter, 24 h; AID 743051;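 active = mean activation of the triplicate above a set limit carried over from the primary screen, none filed active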
Target sequence (P55055 whole entry, looked up, the tested form may be a part): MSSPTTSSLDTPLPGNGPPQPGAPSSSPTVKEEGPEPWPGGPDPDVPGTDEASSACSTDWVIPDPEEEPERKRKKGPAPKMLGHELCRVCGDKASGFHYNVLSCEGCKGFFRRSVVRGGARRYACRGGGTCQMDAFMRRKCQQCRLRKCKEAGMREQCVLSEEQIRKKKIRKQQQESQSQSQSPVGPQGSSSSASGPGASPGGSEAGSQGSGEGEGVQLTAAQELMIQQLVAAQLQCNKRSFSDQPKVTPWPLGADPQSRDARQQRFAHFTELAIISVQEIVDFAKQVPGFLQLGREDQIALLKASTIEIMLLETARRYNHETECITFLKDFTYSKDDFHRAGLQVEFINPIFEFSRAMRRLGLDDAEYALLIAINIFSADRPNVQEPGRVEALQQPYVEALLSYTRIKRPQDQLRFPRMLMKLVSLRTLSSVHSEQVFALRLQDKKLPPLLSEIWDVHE
The depositor's hits bear a star; x = no result shown.

SMILES	DAX1 inh-1	ssDAF-12 act	hgDAF-12 ag	hcDAF-12 act	DAX1 inh-2	hgDAF12 conf	LXRb DAF12 ctr
Cn1c(NC2=NC3(CCCC3)C3=C(CCCC3=O)N2)nc2ccccc21	x	-1.2	0.8	0.3	x	x	x
CCCCCc1ccc(NC(=O)OCCN2C(=O)CCC23CCC(c2ccccc2)CC3)cc1 (stereo unspecified)	x	-1.1	2.5	2.9	2.5	x	x
O=C(N/N=C/c1cc(O)ccc1[N+](=O)[O-])c1ccc2c(c1)OCCO2	0.4	-0.5	17.8*	3.8	3.6*	13.6*	0.4
COc1ccc(C[N+]2=C(N)N[C@@]3(C=C(C)Cn4c(=O)n(-c5ccccc5)c(=O)n43)C2)c(OC)c1	x	-1.1	-2.1	-1.2	1.1	x	x
c1ccc2sc(-c3ccc4c(c3)OCO4)nc2c1	0.6	x	x	x	x	x	x
COC(=O)C1=C(NC(C)=O)CCS1	-0.2	-1.5	-1.8	0.3	0.1	x	x
Cc1ccc(Nc2ncccc2C(N)=O)cc1[N+](=O)[O-]	3.1	-0.4	15.7*	2.8	1.6	14.3*	0.5
Oc1ccc(/C=N/N2CCCCC2)c(O)c1O	-0.1	-1.1	-3.2	-5.7	0.0	x	x
CN(c1ccccc1)S(=O)(=O)c1cccc(NC(=O)c2cc3ccccc3oc2=O)c1	2.4	0.6	15.7*	5.2	1.8	9.6	0.4
Nc1ccc2nc(SCc3cccc(F)c3)sc2c1	0.1	-0.9	15.6*	2.2	0.2	11.5*	0.6
COc1cccc(/C=C2/SC(=S)N(CC(=O)Nc3nnc(C)s3)C2=O)c1	0.8	-1.3	-0.3	0.8	0.4	x	x
N#CC1CC(c2ccccc2)Nc2cc(Cl)ccc2N1 (stereo unspecified)	-1.7	0.8	19.6*	6.0*	-0.2	12.7*	0.5
Cc1cc(NC(=O)c2ccccc2Cl)no1	2.6	-0.1	3.5	1.5	0.9	x	x
CCN(CC)CCOC(=O)c1ccc(NC(=O)c2cn(-c3ccccc3)nc2-c2cccs2)cc1	2.4	-0.3	14.9*	3.7	3.0	7.5	0.1
Cc1ccc(NC(=O)[C@H]2CC(=O)O[C@@H]2c2ccccc2)c(C)c1	x	-1.6	1.0	2.8	-0.1	x	x
COn1c(-c2ccc(Cl)cc2)nc2ncccc21	0.9	-0.2	13.5*	3.0	0.3	10.7*	0.3
O=C(Nc1ccc2c(c1)OCCO2)c1ccc(Cl)c(Cl)c1	7.0*	0.6	14.8*	4.4	2.1	17.0*	0.8
CC(=O)OCCCN1CCC2(CCC(c3ccccc3)CC2)C1=O (stereo unspecified)	x	-1.0	-1.6	-1.8	-1.0	x	x
Cc1ccc(-c2nc3ncccc3n2O)cc1	2.2	-0.7	1.7	0.2	0.0	x	x
O=C1CC(/C=C/c2ccc(Cl)cc2)=Nc2ccccc2N1	2.6	-0.9	17.0*	2.3	0.5	7.8	0.6
Clc1cccc(Nc2nc(-c3ccncc3)cs2)c1	-1.0	-0.9	13.6*	1.8	0.8	7.2	0.3
CCCCCCCCN1C(=O)[C@@H](CC(=O)NCCc2ccccc2OC)C[C@@]2(C(=O)OC)C1=C[C@H](C1CCCC1)O[C@@H]2C	x	-1.2	-0.3	-0.1	0.4	x	x
COc1ccc(/C(N)=N/OC(=O)c2ccco2)cc1OC	2.3	-0.1	17.8*	1.9	3.3	12.6*	0.3
O=C(CSc1nccc(-c2cccs2)n1)Nc1ccc(Cl)cc1	-1.1	-0.9	-0.1	2.7	-1.3	x	x
O=C(/C=C/c1c[nH]c2ccccc12)c1ccccc1	2.1	0.5	16.3*	5.2	0.9	19.6*	0.8
SMILES	DAX1 inh-1	ssDAF-12 act	hgDAF-12 ag	hcDAF-12 act	DAX1 inh-2	hgDAF12 conf	LXRb DAF12 ctr
CC(=O)c1cccc(NC(=O)Nc2ccc3c(c2)CCC3)c1	0.0	-0.2	4.4	-0.9	0.8	x	x
Cc1occc1C(=O)O/N=C(\N)c1ccccc1	x	0.1	13.8*	4.9	2.5	13.5*	0.9
CCOC(=O)c1ccc(Nc2ncccc2[N+](=O)[O-])cc1	1.2	1.7*	18.3*	6.0*	0.9	18.9*	0.9
COc1ccccc1C(=O)NNC(=O)c1ccc(O)cc1	1.9	-0.2	7.2	4.5	2.1	x	x
Cc1cc(C(=O)Nc2cnc3ccccc3c2)ccc1[N+](=O)[O-]	3.4	-1.3	14.9*	3.3	2.1	16.9*	0.8
CN=c1scc(-c2cccs2)n1/N=C/c1ccc(O)c(O)c1O	-0.8	0.1	13.6*	6.1*	3.4	11.0*	0.7

Source: PubChem BioAssay
